# Source: PubChem BioAssay
# The full list was thinned out, with hits kept by preference.
# Cycloheximide cs: affects cycloheximide protein synthesis inhibition readout, counter-screen; cell reporter, cycloheximide protein synthesis inhibition counterscreen; max response, %; 12% of 300,000 active; AID 2314; in the data active = max response mostly above about 13%, no sharp cut-off; inactive = mostly below about 14%; also: read at 38.3 µM for the half of the compounds with a filed dose; 0% is about no effect
# RE007 growth inh: less growth of the S. pombe RE007 Vpr strain; S. pombe RE007 Vpr strain, BacTiter-Glo ATP luminescence, 24 h; Potency, µM (doses to about 92.2 µM), for the others: at the highest dose activity change, negative = less growth, most hits filed as inhibitors; 0.21% of 360,000 active; AID 651644; active = well fitted falling curve with a large enough effect; inconclusive = small, poorly fitted or top-dose-only effect; inactive = no such curve, though single readings can be large or run the other way; also: potency is read from the fitted curve at half-maximal effect; % is scaled to controls: 0 for no effect and ±100 for the full control effect; nearly all actives have a fitted effect of over 50% in size
#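 Fission yeast strain RE007, carrying one chromosomally integrated HIV-1 vpr copy, was seeded at OD 0.01 in PMG+AL medium with 23 nL pinned compound. After 24 h at 30 °C and 99% humidity, viability was read by BacTiter-Glo luminescence.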
# Shiga inhibitor: blocks Shiga toxin action in Vero cells. inhibition, % at 38.7 µM. Vero cells, Shiga toxin protein synthesis inhibition reporter. 9.2% of 290,000 active; in the data active = inhibition mostly above about 28%, no sharp cut-off; inactive = mostly below about 43%; also: 0% is about no effect
# TbPYK inhibitor: inhibitors of Trypanosoma brucei pyruvate kinase. 0.12% of 410,000 active. TbPYK enzyme, Kinase-Glo Plus ATP luminescence, 45 min. AID 624173. Q57TT1. Potency, µM (top dose mostly 76.8 µM), inactives show at the top dose activity, negative = inhibition, hits mostly inhibitors; also: potency is read from the fitted curve at half-maximal effect; % is scaled to controls: 0 for no effect and ±100 for the full control effect; nearly all actives have a fitted effect of over 50% in size
#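 Luminescent Kinase-Glo Plus end-point after 45 min room-temperature reaction of T. brucei pyruvate kinase started with 130 uM ADP (final). Buffer TEA 50 mM pH 7.2 with KCl, MgCl2, BSA, Tween-20; titration-based qHTS with fitted concentration-effect curves.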
# Giardia FBPA inh: blocks Giardia fructose-bisphosphate aldolase activity; purified Giardia FBPA; AID 2451; 0.71% of 290,000 active; Potency, µM (highest dose often 59.6 µM), inactives show at the highest dose activity, negative = inhibition, usual class: inhibitors; A8B2U2; also: potency is read from the fitted curve at half-maximal effect; % is scaled to controls: 0 for no effect and ±100 for the full control effect; nearly all actives have a fitted effect of over 55% in size
#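 Giardia FBPA (40 nM reagent) was preincubated 10 min at RT with compound (up to 57.5 uM final), then substrate plus GAPDH/TPI/NAD/arsenate coupling system with diaphorase/resazurin was added; resorufin fluorescence (525/598 nm) was read after 20 min.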
# LmPK inhibitor: blocks Leishmania mexicana pyruvate kinase activity. Q27686. Potency, µM (series often up to 57.5 µM), for the others: at the top dose activity change, negative = inhibition, actives largely listed as inhibitors. 0.37% of 290,000 active. purified LmPK, Kinase-Glo ATP luminescence, 1 h. AID 1721; also: potency is read from the fitted curve at half-maximal effect; % is scaled to controls: 0 for no effect and ±100 for the full control effect
# Target sequence (Q27686 whole entry, looked up): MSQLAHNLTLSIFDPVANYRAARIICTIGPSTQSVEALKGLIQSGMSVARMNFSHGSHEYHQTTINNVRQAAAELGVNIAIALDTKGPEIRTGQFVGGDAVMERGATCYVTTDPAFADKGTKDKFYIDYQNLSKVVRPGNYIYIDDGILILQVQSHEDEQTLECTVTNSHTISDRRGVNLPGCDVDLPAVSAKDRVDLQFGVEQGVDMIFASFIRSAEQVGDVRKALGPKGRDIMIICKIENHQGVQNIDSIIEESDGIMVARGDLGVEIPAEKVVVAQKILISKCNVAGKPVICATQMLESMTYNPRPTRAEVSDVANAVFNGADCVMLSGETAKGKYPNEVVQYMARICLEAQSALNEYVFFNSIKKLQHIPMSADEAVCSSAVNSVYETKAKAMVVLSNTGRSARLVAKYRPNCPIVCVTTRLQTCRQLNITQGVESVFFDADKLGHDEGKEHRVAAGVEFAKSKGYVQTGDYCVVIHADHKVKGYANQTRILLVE
#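 qHTS format; LmPK 0.1 nM; substrates PEP 0.5 mM and ADP 0.1 mM. One-hour room-temperature incubation, then coupled luciferase luminescence; 0.5 nM enzyme wells mark activation.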
# Numbers without * were called inactive; ? = inconclusive; . = no result shown; [ ] = another dose, or the depositor's remark. Unless noted, calls follow the shape of the dose curve; as a rule, active = well fitted curve in the direction sought with a large enough effect; inconclusive = small, poorly fitted or top-dose-only effect, or another doubt; inactive = no such curve, though single readings can be large; an effect the other way counts as inactive or inconclusive.
SMILES,Cycloheximide cs,RE007 growth inh,Shiga inhibitor,TbPYK inhibitor,Giardia FBPA inh,LmPK inhibitor
O=C(COC(=O)c1ccco1)NCCNC(=O)COC(=O)c1ccco1,4,-17%,-29,-1%,.,-8%
Cc1ccc(C(=O)N2CCc3ccccc32)cc1,31*,-10%,90*,3%,1%,-3%
CCN(CCn1cccn1)C(=O)c1cc(COc2ccc(F)c(F)c2)on1,30*,-3%,50*,-1%,-6%,1%
Cc1ccc(CSc2ncnc3c2cnn3-c2ccc(C)cc2)cc1,15*,10%,8,-5%,2%,-1%
CCC(C)OC(=O)c1[nH]c2c(c1C)C(=O)CC(c1ccc(N(C)C)cc1)C2 (configuration not stated),41*,12%,57*,-1%,-26%,-4%
COc1ccccc1NC(=O)Cn1cnc2c(oc3nc4c(cc32)CCCC4)c1=O,-2,7%,-10,-2%,11%,9%
Oc1c(N=Nc2ccc(F)cc2)ccc2ccccc12,34*,-24%,.,?,?,-8%
CCC(CC)NC(=O)/C=C/c1ccccc1Cl,35*,-20%,69*,-13%,-1%,-19%
O=C(N/N=C/c1nn(-c2ccccc2)cc1-c1ccccc1)c1ccncc1,22,10%,29,1%,0%,-1%
CCOC(=O)c1ccc2c(c1)nc(-c1ccccn1)n2CC,61*,12%,107*,0%,23%,-1%
COc1ccccc1OCC(=O)NNC(=O)c1cccs1,4,.,15,-13%,6%,-4%
CC(=O)OC(=C(OC(C)=O)c1ccccc1)c1ccccc1,.,7%,.,4%,.,.
Cc1ccc(S(=O)(=O)N(C)CC(=O)OCC(=O)NC(=O)Nc2ccc3c(c2)OCCO3)cc1,55*,-11%,68*,9%,-3%,0%
O=C1c2ccccc2C(=O)c2c1cccc2-n1nnc2ccccc21,-4,-8%,-6,-12%,-3%,5%
CCc1sc(C(=O)Nc2ncccc2O)cc1C,36*,-30%,46*,-5%,.,-12%
O=C(CSc1ncccn1)NCc1ccccc1Cl,50*,4%,68*,-1%,-3%,-6%
CC(C)c1nc(SCC(=O)c2ccc(F)cc2)c2ccccc2n1,20*,-9%,31,-7%,-9%,1%
Cc1ccc(NC(=O)Cn2c(=O)oc3ccccc32)c(C)c1,-4,7%,.,-2%,1%,6%
Cc1ccc(/C=N/Nc2ccc(C(=O)O)cc2)o1,30*,0%,76*,-7%,14%,-26%
CC(C)Oc1ccccc1/C=N/Nc1ccccc1[N+](=O)[O-],65*,-4%,87*,-8%,1%,-2%
CNS(=O)(=O)c1ccc(NC(=O)Nc2cccc(F)c2)cc1,32*,-9%,86*,-3%,-1%,1%
COc1ccc(/C=N/NC(=O)c2cccc([N+](=O)[O-])c2)cc1O,25*,-11%,102*,-1%,-3%,-3%
COC(=O)c1ccc(OCCOc2ccccc2)cc1,22*,8%,59*,3%,2%,-6%
O=C(Nc1ccc2c(c1)OCO2)C1CCN(C(=O)c2ccc(Cl)cc2)CC1,1,-7%,-3,7%,4%,6%
COc1ncc(-c2ccc(N3C(c4ccsc4)=Cc4ccc(F)cc4C3CC(C)=O)cc2)cn1 (configuration not stated),.,-11%,.,2%,.,.
SMILES,Cycloheximide cs,RE007 growth inh,Shiga inhibitor,TbPYK inhibitor,Giardia FBPA inh,LmPK inhibitor
NC(=O)CSc1ncc2c(n1)-c1ccccc1N(Cc1cccc(F)c1)S2(=O)=O,.,.,.,3%,.,.
COC(=O)c1ccccc1NC(=O)NC1CCC(C)CC1 (configuration not stated),16*,-1%,34*,-13%,-1%,-2%
O=C1c2cccc3cccc(c23)C(=O)N1CC1CCN(CC(O)COc2ccc3ccccc3c2)CC1 (configuration not stated),72*,9%,128*,-4%,.,2%
OC[C@@H]1O[C@@H](O)[C@H](O)[C@H](O)[C@@H]1O,-7,.,-10,.,2%,.
CC(=O)Nc1ccc(NC(=O)c2ccccc2C)cc1,13,7%,24,-2%,3%,3%
CC(C)(C)NS(=O)(=O)c1ccc(C(=O)Nc2ccc3c(c2)OCO3)cc1,21*,-8%,77*,8%,-7%,7%
CCCn1nnc(NC(=O)c2ccc([N+](=O)[O-])cc2Cl)n1,24*,-3%,62*,-3%,0%,11%
COc1ccccc1CNC(=O)COC(=O)c1ccc(-n2cnnn2)cc1,.,-8%,.,-13%,.,.
